Most compounds without a hit are left out; they make up all but 0.37% or so of the library.
AT treatment: potential ataxia-telangiectasia treatments restoring KAP-1 phosphorylation; 320,000 tested, 0.19% active; Potency, µM (doses to about 57.5 µM), for the others: at the highest dose activation, most hits filed as activators; AID 485349; F2112 A-T fibroblasts, KAP-1 phosphorylation AlphaLISA; neocarzinostatin DNA damage 30 min before lysis; also: potency is read from the fitted curve at half-maximal effect; % of control where 0% means no effect; nearly all actives have a fitted effect of over 45% in size
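ATM-like activity read as KAP-1 phosphorylation via AlphaLISA donor/acceptor antibody pairs after lysis and 6 hr at 25C. Cells were ATM-null patient fibroblasts (F2112, hTERT), dosed 60 min, then exposed to the DSB inducer NCS for 30 min.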
IMPase Li cell: cell-permeable IMPase inhibitors with lithium potentiation | AID 1457 | Potency, µM (doses to about 59.4 µM), without a hit: at the highest dose activity, negative = IMPase inhibition, hits mostly inhibitors | CHO-M1 cells, IP1 TR-FRET (IP-One), carbachol + lithium | 210,000 tested, 0.35% active;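 also: IP1 builds up when IMPase is blocked and the TR-FRET signal falls; potency is read from the fitted curve at half-maximal effect; plate controls were basal vehicle for no effect and high inhibitor control for full effect; nearly all actives have a fitted effect of over 50% in size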
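CHO cells stably expressing M1 receptor (2000/well, cultured 16–30 h) treated 30 min at 37C with compound plus low lithium. Cytosolic IP1 by TR-FRET (665/620 ratio and 620 channel) after 10 min lysis; AC50 by Hill fit.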
TSG101-PTAP inh: blocks PTAP/TSG101 interaction to inhibit HIV-1 budding. Q99816. Fluorescence polarization, FITC-PTAP peptide / Tsg101 binding. Potency, µM (titrated, usually from 115 µM), inactives show top-dose activity change, negative = inhibition, most hits filed as inhibitors. 340,000 tested, under 10 active; active = well fitted inhibition curve with a large enough effect in the main read-out, with a control signal flat, not every such curve was filed as active; inconclusive = small, poorly fitted or top-dose-only effect, or effect the other way, or a change in a side signal; inactive = no such curve, though single readings can be large or run the other way; also: potency is read from the fitted curve at half-maximal effect; % of control where 0% means no effect
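FP read-out: FITC-PTAP peptide, 50 nM final, binding Tsg101 binding domain, 10 uM final; 20 min, r.t.; 10 mM HEPES pH 7.5, 0.15 M NaCl, 0.01% Tween 20, 3 mM EDTA, 0.1 mM TCEP.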
CBFb-RUNX1 inh: inhibitors of human CBF-beta and RUNX1 interaction; Q01196+Q13951; AlphaScreen CBFb-His/RUNX1-biotin binding, biochemical; Potency, µM (doses to about 59.8 µM), for the others: top-dose activity, negative = inhibition, actives largely listed as inhibitors; 230,000 tested, under 10 active; AID 1477; also: % of control where 0% means no effect
Target sequence (Q01196 whole entry, looked up): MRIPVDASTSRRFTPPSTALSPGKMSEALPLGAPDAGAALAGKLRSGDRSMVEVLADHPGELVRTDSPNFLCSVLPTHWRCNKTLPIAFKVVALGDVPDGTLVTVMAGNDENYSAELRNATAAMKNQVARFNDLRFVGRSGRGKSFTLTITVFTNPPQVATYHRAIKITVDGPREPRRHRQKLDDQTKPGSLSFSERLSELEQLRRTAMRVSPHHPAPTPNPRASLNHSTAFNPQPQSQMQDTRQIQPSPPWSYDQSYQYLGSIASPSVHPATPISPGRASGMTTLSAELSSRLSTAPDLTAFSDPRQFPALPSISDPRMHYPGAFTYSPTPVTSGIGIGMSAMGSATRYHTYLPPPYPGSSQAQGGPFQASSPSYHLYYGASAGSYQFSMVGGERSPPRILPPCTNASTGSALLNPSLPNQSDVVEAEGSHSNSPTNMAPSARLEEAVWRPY
Target sequence (Q13951 whole entry, looked up): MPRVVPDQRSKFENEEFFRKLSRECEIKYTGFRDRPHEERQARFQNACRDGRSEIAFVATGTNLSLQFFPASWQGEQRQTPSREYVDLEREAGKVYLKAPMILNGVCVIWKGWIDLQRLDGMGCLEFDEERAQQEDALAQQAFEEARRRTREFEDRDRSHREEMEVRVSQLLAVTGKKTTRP
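Room-temperature protein-protein interaction test with 30 nM each of His-tagged CBF-beta and biotinylated RUNX1, 15 min with compound, then 90 min with nickel plus streptavidin beads. Signal read in AlphaScreen mode.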
The depositor's hits bear a star; ? = inconclusive; . = not tested or not shown; ! = not confirmed by another sample; [ ] = another dose, or the depositor's remark. Unless noted, calls follow the shape of the dose curve; as a rule, active = well fitted curve in the direction sought with a large enough effect; inconclusive = small, poorly fitted or top-dose-only effect, or another doubt; inactive = no such curve, though single readings can be large; an effect the other way counts as inactive or inconclusive.

SMILES	AT treatment	IMPase Li cell	TSG101-PTAP inh	CBFb-RUNX1 inh
CC12CCC(C(=O)NNc3ccccc3)(OC1=O)C2(C)C (stereo unspecified)	4%	2%	-4%	3%
O=c1[nH]ncc2c3ccccc3n(Cc3ccccc3)c12	3%	-8%[38.3 µM]	-3%	-2%
COc1ccc(C(=O)/C(=C/c2cccs2)c2nc3ccccc3o2)cc1	-3%	41%[38.3 µM]	-2%	-5%
CC1CCC2(CC1)NC(=S)N(C(C)(C)C)N2 (stereo unspecified)	-5%	.	-4%	1%
CC(Nc1ccnc2cc(Cl)ccc12)c1ccc(S(N)(=O)=O)cc1 (stereo unspecified)	-3%	.	1%	.
Cc1cc(C)n(-c2cc(N3CCN(C(=O)c4cccc(F)c4)CC3)ccc2[N+](=O)[O-])n1	-16%	0%	-5%	-6%
O=C1c2cccc(OCC(=O)N3CCCc4ccccc43)c2CCN1Cc1ccc(F)cc1	1%	13%	0%	-6%
CCCCCCCCCn1ccc(=N)cc1	3.2µM*	.	1%	7%
CC(=O)Nc1cccc(C(=O)/C=C/c2ccc(Br)cc2)c1	25µM*	1%	0%	-2%
CCN1CCN(Cc2ccc(NC(=O)c3ccc(C)c(NC(=O)c4csc(-c5ccncc5)n4)c3)cc2C(F)(F)F)CC1	40µM*	.	-6%	?
CNC(=O)c1[nH]cnc1C(=O)N[C@@H](C)C(=O)OCc1ccccc1	45µM*	.	-3%	26%
O=C(CSc1ncnc2c1oc1ccccc12)NC1CCCCC1	10%	11µM*	-1%	-2%
CCc1cccc(-n2c(SCC(=O)c3c(N)n(C4CC4)c(=O)[nH]c3=O)nnc2N2CCOCC2)c1	.	.	-2%	.
COc1ccccc1C1C(C(=O)c2cc3ccccc3o2)=C(O)C(=O)N1CCN1CCOCC1 (stereo unspecified)	.	32µM*	-1%	2%
CCc1nc(SCC(=O)NC2CCCC2)c2oc3ccccc3c2n1	14%	.	-9%	.
CC1(C)CC2(CCCN(C(=S)Nc3ccccc3)C2)CCO1 (stereo unspecified)	20µM*	.	-6%	13%
COc1cccc(CNS(=O)(=O)c2cc3c(cc2C)NC(=O)CO3)c1	1%	.	-3%	.
O=C(Nc1nc2ccccc2s1)C1CC(=O)N(c2ccccc2)C1 (stereo unspecified)	-1%	8%[38.3 µM]	-7%	5%
CC1=NN(c2ccccc2)C(=O)/C1=C\C=C\c1ccccc1	22%	.	-4%	-10%
COC(=O)c1nnc(C(=O)NCc2ccccc2)c2[nH]c3ccc(OC)cc3c12	.	17%	.	-10%
CC(=O)N(CCOc1ccccc1)CCOc1ccccc1	.	.	-1%	.
CCCCNc1c(-c2ccc(OC)c(SC3CCCCC3)c2)nc2cc(C)ccn12	32µM*	.	0%	.
CN(Cc1ccccc1)C(=S)NC(=O)c1ccc(-c2ccccc2)cc1	2%	10µM*	0%	-1%
O=C(Nc1cccc(-n2cccn2)c1)C1CCCN(Cc2cccc(F)c2F)C1 (stereo unspecified)	11%	.	-1%	.
CNC(=S)N/N=C/c1ccc2c(c1)OCCO2	3.5µM*	-1%	-3%	-4%
SMILES	AT treatment	IMPase Li cell	TSG101-PTAP inh	CBFb-RUNX1 inh
COc1ccc(-c2cc(C(F)(F)F)nc(N3CCCCC3)n2)cc1OC	35µM*	10%[38.3 µM]	-5%	7%
COc1ccc(OC)c(C2C(C(=O)c3cc4ccccc4o3)=C(O)C(=O)N2c2cc(C)on2)c1 (stereo unspecified)	-9%	11µM*	-2%	-5%
CCc1cc2cc3c(cc2nc1SCC(=O)Nc1nccs1)OCO3	1%	13µM*	-1%	-1%
CCN(CC)CC(O)Cn1c(-c2ccccc2Cl)nc2ccccc21 (stereo unspecified)	16µM*	.	-2%	11%
CC(=O)N=c1sc2ccccc2n1C	0%	-3%[38.3 µM]	-3%	0%
COc1ccc(-c2cc(C(F)(F)F)nc(N3CCN(C)CC3)n2)cc1OC	4%	13%[38.3 µM]	-8%	-13%
O=C(COc1ccc(Cl)cc1)NCc1nnc(SCC(=O)NC2CCCCC2)o1	4%	11µM*	-1%	-2%
Cc1nc(SCC(=O)Nc2ccccc2C(F)(F)F)c(C#N)c(C)c1CC(=O)c1ccc(Br)cc1	1%	10µM*	.	6%
O=c1[nH]c(COc2ccc(Cl)cc2Cl)nc2ccccc12	11%	.	0%	.
CS(=O)(=O)c1sc2nc(-c3cccs3)cc(-c3ccccc3)c2c1N	-7%	?	1%	0%
Cc1cc(C)n(CCSCC(=O)O)n1	-3%	27%[38.3 µM]	-2%	-3%
O=C1NC(=Nc2ccccc2)CS1	11µM*	.	-6%	8%
CC(C)(C)NS(=O)(=O)c1ccc(OCC(=O)NCc2ccco2)cc1	0%	1%	-1%	12%
CCCOc1ccc(C(=O)Nc2nc(C)c(Cc3ccc4c(c3)OCO4)s2)cc1	-7%	10µM*	-1%	-9%
COCCn1c(=NC(=O)c2nc3ccccc3s2)sc2cc(S(C)(=O)=O)ccc21	-4%	22µM*	3%	0%
CCOc1ccc2nc(-c3cc(NC(C)=O)ccc3O)sc2c1	-4%	10µM*	1%	-1%
COc1nc(C)nc2c1sc(=S)n2C	-2%	22µM*	-2%	8%
Nc1nc(N)c2nc(-c3ccccc3)c(N)nc2n1	12%	13µM*!	-5%	-9%
O=C(CSc1nnc2n(C3CCCC3)c(=O)c3ccccc3n12)N1CCCCCC1	-8%	30%[38.3 µM]	-8%	3%
O=c1c2ccccc2oc2cc(C#CC3(O)CCCCC3)ccc12	.	.	-2%	.
CCC(Sc1nc(-c2ccccc2)c(C#N)c(=O)[nH]1)C(=O)Nc1cc(C)on1 (stereo unspecified)	4%	11µM*	-9%	-1%
COc1ccccc1CN=Cc1[nH]c2ccc(Br)c(Cl)c2c1O	6%	7.1µM*	-3%	-8%
CNC(=O)c1sc2nc(-c3ccc(OC)cc3)cn2c1C	8%	-17%[38.3 µM]	-5%	?
CCOC(=O)c1ccc(NC(=O)c2nc[nH]c2C(=O)N[C@@H](CC(C)C)C(=O)OC(C)(C)C)cc1	?	.	-1%	21%
C(=C\c1ccco1)/C1=NN(c2ccccc2)C(c2ccco2)C1 (stereo unspecified)	32µM*	?	3%	?
SMILES	AT treatment	IMPase Li cell	TSG101-PTAP inh	CBFb-RUNX1 inh
COc1ccc(/C=C2/SC(=S)N(Cc3ccccc3)C2=O)cc1O	40µM*	.	-2%	.
CCc1nnc(NC(=O)c2nc(S(=O)(=O)Cc3ccc(C)cc3)ncc2Cl)s1	-10%	.	-1%	.
CCOC(=O)c1sc2nc(C)nc(NCc3ccccc3OC)c2c1C	-4%	.	1%	.
CNC(=O)c1nc(C)c(C2(C)CC(c3ccccc3)=NO2)s1 (stereo unspecified)	0%	.	-1%	7%
OC1(CNCc2ccccc2)C2CC3CC(C2)CC1C3 (stereo unspecified)	5%	.	-8%	1%
COc1ccc(-n2c(SCC(=O)NNC(=O)c3ccccc3C)nnc2-c2ccncc2)cc1	-5%	-5%[38.3 µM]	-2%	4%
Cc1ccc(/C=C/C(=O)Nc2cccc3ncccc23)o1	-5%	2%	-1%	10%

Screens as filed in PubChem BioAssay.
